Reference: PubChem BioAssay AID602252 (Broad Institute, 2012)
Screen size: about 300,000 compounds; about 2,700 (0.9%) were called active. What follows is part of a selection rich in actives, with near analogues and random picks from the rest. A number with no mark means an inactive call.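 The calls were made as follows: active = mean inhibition of at least 30% with at least half of replicates also reaching 30%; inconclusive = no clear call, values can overlap the other calls; inactive = the rest.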

Molecular target: Golgi-associated PDZ and coiled-coil motif-containing protein (Homo sapiens) (UniProt Q9HD26)
Test: blockade of CAL PDZ-reporter peptide interaction – biochemical, fluorescence polarization, untagged CAL PDZ, HTS, primary screen (AID 602252);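 also: 0% = DMSO neutral control and 100% = excess unlabeled competitor peptide PRC23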
Conditions: purified CAL PDZ, TMR-peptide fluorescence polarization, 1 h; at 24.9 µM; hits give high values

Row | Compound | inhibition
1 | O=C(Nc1nnc(SCc2c(Cl)cccc2Cl)s1)c1cccc([N+](=O)[O-])c1 | 76.9% (active)
2 | Cc1nn(-c2ccc(F)cc2)c(Cl)c1/C=C(/CCC(=O)O)c1nc2ccccc2s1 | -3.19%
3 | CCC(C)NC(=O)CN(C1CCCCC1)S(C)(=O)=O (stereo not given) | 7.29%
4 | COc1ccccc1C(=O)CSc1cccc[n+]1[O-] | 1.87%
5 | CCCCn1c(N)c(N(CCOC)C(=O)c2cccc(S(=O)(=O)N3CCCCC3)c2)c(=O)[nH]c1=O | -4.58%
6 | CS(=O)(=O)c1sc(C(=O)NC(=S)Nc2ccc(OC(F)(F)F)cc2)c2c1C=CCC2 | 106% (active)
7 | COc1ccc(OCc2cc(C(=O)N3CCCC3)no2)c2ccccc12 | -4.16%
8 | O=C(NN=Cc1ccccc1O)NN=Cc1ccccc1O | -7.2%
9 | Cc1cccc(OCc2nnc(SCc3nc4cc(C(F)(F)F)ccc4c(=O)[nH]3)o2)c1 | 1.6%
10 | COc1ccccc1N(CCOc1ccccc1)S(=O)(=O)c1ccccc1 | 71% (active)
11 | CCCCNc1c(-c2ccc(OC)c(Sc3ccc(OC)cc3)c2)nc2ccc(Cl)cn12 | 0.771%
12 | Fc1ccc2cnc(-c3ccccc3)cc2c1 | -0.668%
13 | C=CCSc1nc2c(c(=O)[nH]c(=O)n2C)n1Cc1ccccc1 | 59.3% (active)
14 | COc1ccccc1-c1sc2ccccc2c1C#CC1(O)CCCCC1 | 0.068%
15 | CC(=O)c1c(C)[nH]c(C(=O)OCC(=O)Nc2cc(S(=O)(=O)N3CCCCC3)ccc2C)c1C | -0.974%
16 | O=C(NCc1ccccc1Cl)C1CCN(S(=O)(=O)N2CCOCC2)CC1 | 137% (active)
17 | CCOCc1nnc(NC(=O)CCS(=O)(=O)Cc2ccccc2)s1 | -2.55%
18 | CCCN(CCC)S(=O)(=O)c1cc2c(cc1Br)CCN2C(=O)CC | 0.953%
19 | CC[C@@H]1CCCCc2ccccc2[C@@H](C(=O)C[C@H](O)CC(C)=O)OC1=O | 1.2%
20 | CCN(CC(=O)NCCCN1CCOCC1)S(=O)(=O)c1cc(Cl)ccc1Cl | 6.12%

Row | Compound | inhibition
21 | Cc1c([N+](=O)[O-])c(N)nn1C | 46.7% (active)
22 | CCOc1cc(C(=O)N(Cc2ccccc2)c2ccc(C)cc2)ccc1OCC(=O)N1CCOCC1 | -2.56%
23 | CSc1ccccc1NC(=O)c1cc(Cl)sc1Cl | 35% (active)
24 | O=C(Nc1cccc(S(=O)(=O)N2CCCCC2)c1)c1cncc(Br)c1 | 0.772%
25 | COc1ccccc1CNC(=O)c1ccc(Cl)c(S(=O)(=O)N2CCCC2)c1 | -2.41%
26 | O=C(CN1C(=O)NC2(CCCCCC2)C1=O)Nc1ccc([N+](=O)[O-])cc1 | -4.3%
27 | O=C(CCC1CCCN(Cc2ccc(O)c(Cl)c2)C1)NCc1ccccc1F (stereo not given) | -4.54%
28 | CCCCN1CC(COCc2ccccc2)OCCS1(=O)=O (stereo not given) | -4.9%
29 | CC(=O)c1ccc(OCCCC(=O)Nc2ccc(C)c(S(=O)(=O)N3CCOCC3)c2)cc1 | -2.79%
30 | COc1ccc(Cn2cc(CN3CCS(=O)(=O)N(Cc4ccc(-c5cccc(Cl)c5)cc4)C(C)C3=O)nn2)cc1 (stereo not given) | -4.3%
31 | CC(CN1CCOCC1)OC(=O)c1ccc(C(C)(C)C)cc1 (stereo not given) | -3.82%
32 | CN(C)C(CNC(=O)c1cc2ccccc2o1)c1ccccc1 (stereo not given) | -5.09%
33 | CC1CC(C)CN(C(=O)C2CC(=O)N(c3ccc(F)cc3)C2)C1 (stereo not given) | -2.8%
34 | O=C(N[C@H]1C/C=C\C(c2ccc(F)cc2)N(Cc2ccccc2)C(=O)C1)OCC1c2ccccc2-c2ccccc21 (stereo not given in full) | -2.32%
35 | O=C1N[C@@H](c2ccccc2)COC(=O)[C@H](Cc2ccc(F)cc2)C/C=C\C[C@@H]1CC(=O)N(CCO)Cc1ccccc1 | 2.21%
36 | O=C(CSC(=S)N1CCCCC1)c1c(F)cccc1F | 79.2% (active)
37 | CCOc1ccc(NC(=O)CN(C)C(=O)CSc2ccccc2)cc1OCC | -0.51%
38 | Cc1cc(N/N=C/c2ccccc2F)c2ccccc2n1 | 30.5% (active)
39 | Cc1ccccc1-n1nnc2c(=O)oc3ccccc3c21 | 0.078%
40 | CC(C)(C)OC(=O)C[C@@H]1C/C=C\C[C@@H](CC(=O)N[C@H](CO)Cc2ccccc2)C(=O)NCCOC1=O | -9.11%

Row | Compound | inhibition
41 | Cc1noc(NS(=O)(=O)c2ccc(NC(=O)C34CCC(CC3)C4)cc2)c1C | -5.91%
42 | CCN1CCN(C(=O)C2(NC(=O)Nc3cccc(F)c3)CCCCC2)CC1 | -0.757%
43 | CN(C)c1ccc(CSc2ccccc2)cc1 | -6.85%
44 | CCN(CC(=O)Nc1cc(Cl)ccc1C)C(=O)CSCc1ccccc1 | -0.344%
45 | CCO[C@@H]1OC(C(=O)N2CCOCC2)=C[C@H](C)[C@H]1CCCO | -0.99%
46 | COc1ccc(CCNC(=O)c2ccc(NC(=O)CC3SC(N4CCCCC4)=NC3=O)cc2)cc1OC (stereo not given) | -1.27%
47 | COc1cccc(/C=C2\SC(=N)N(c3ccc(F)cc3)C2=O)c1 | 161% (active)
48 | COc1cccc(-n2c(SCC(=O)NC3CCS(=O)(=O)C3)nc3ccccc3c2=O)c1 (stereo not given) | -4.98%
49 | CCN(CC(=O)NCc1ccc(Cl)cc1)C(=O)CSc1ccccc1 | 62.6% (active)
50 | COc1cc(/C=C/C(=O)Nc2ccc(OC)c(S(=O)(=O)N3CCOCC3)c2)ccc1OCC#N | -3.83%
51 | Cc1ccc(S(=O)(=O)NCCC(=O)NCc2ccc(Cl)cc2)cc1C | 66.1% (active)
52 | O=C1C(Cl)=C(Oc2ccccc2)C(=O)c2ccccc21 | 6.75%
53 | O=[N+]([O-])c1ccc(N/N=C/c2ccccc2)cc1 | 4.6%
54 | C[C@H](O)[C@@H]1C(=O)N2CCc3ccc(N4CCOCC4)cc3[C@@H]2C[C@@H]1N(C)C(=O)C(C)(C)C | -2.27%
55 | Cc1ccc(C(=O)Nc2ccccc2-c2ccccc2)cc1S(=O)(=O)Nc1ccccc1 | -1.73%
56 | COc1ccc(C)cc1NC(=O)CN1c2cccc3cccc(c23)S1(=O)=O | -0.836%
57 | O=C(CSc1cccc[n+]1[O-])c1ccc(-c2ccccc2)cc1 | 0.814%
58 | Cc1oc2nc(SCC(=O)Nc3ccc(S(N)(=O)=O)cc3)nc(NC(=O)c3ccccc3)c2c1C | 30.6% (active)
59 | CCOC(=O)CSc1nnc(NC(=O)c2cccc(S(=O)(=O)N3CCCCC3)c2)s1 | -0.488%
60 | O=C1c2ccccc2C(=O)C1C(=O)C1CC1 | -5.16%
